Measurements published in PubChem BioAssay (NCATS).
Records with an inconclusive call do not appear. The source made the active and inactive calls. Calls come from the whole dose curve; as a rule, active = well fitted inhibition curve with a large enough effect; inconclusive = small, poorly fitted or top-dose-only effect; inactive = flat fitted curve, though single readings scatter.

Tests used:
Experiment in all cases: qHTS profiling for inhibitors of Plasmodium falciparum proliferation (AID 504749); note: nearly all actives have a fitted effect of over 60% in size
Conditions in all cases: P. falciparum in erythrocytes, SYBR Green DNA, 72 h; series mostly up to 28.7 µM
CP266 = tested on: CP266
Summary of the method: (§1)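 Parasite proliferation within erythrocytes, 72 h exposure. Endpoint: SYBR Green I fluorescence after overnight lysis at room temperature. Controls: 0.29 uM artemisinin, DMSO.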

CP268 = tested on: CP268
Summary of the method: as §1

CP269 = tested on: CP269
Summary of the method: as §1

CP286 = tested on: CP286
Summary of the method: as §1

CP291 = tested on: CP291
Summary of the method: as §1

CP297 = tested on: CP297
Summary of the method: as §1

CP305 = tested on: CP305
Summary of the method: as §1

CP315 = tested on: CP315
Summary of the method: as §1

CP325 = tested on: CP325
Summary of the method: as §1

CP329 = tested on: CP329
Summary of the method: as §1

CP335 = tested on: CP335
Summary of the method: as §1

DIV14 = tested on: DIV14
Summary of the method: as §1

DIV17 = tested on: DIV17
Summary of the method: as §1

DIV30 = tested on: DIV30
Summary of the method: as §1

Dd2 = tested on: Dd2
Summary of the method: as §1

ECU = tested on: ECU
Summary of the method: as §1

FAB9 = tested on: FAB9
Summary of the method: as §1

GB4 = tested on: GB4
Summary of the method: as §1

HB3 = tested on: HB3
Summary of the method: as §1

ICS = tested on: ICS
Summary of the method: as §1

JCK = tested on: JCK
Summary of the method: as §1

N140 = tested on: N140
Summary of the method: as §1

P93_24 = tested on: P93_24
Summary of the method: as §1

P94_40 = tested on: P94_40
Summary of the method: as §1

PAD = tested on: PAD
Summary of the method: as §1

PC15 = tested on: PC15
Summary of the method: as §1

PC26 = tested on: PC26
Summary of the method: as §1

PC49 = tested on: PC49
Summary of the method: as §1

SC27B = tested on: SC27B
Summary of the method: as §1

TAB109 = tested on: TAB109
Summary of the method: as §1

TAB113 = tested on: TAB113
Summary of the method: as §1

TAB165 = tested on: TAB165
Summary of the method: as §1

W2 = tested on: W2
Summary of the method: as §1

Measured: Potency

CC(C)C[C@H](NC(=O)[C@@H](Cc1c[nH]c2ccccc12)NC(=O)[C@@H](Cc1ccc(O)cc1)NC(=O)[C@@H](CO)NC(=O)[C@@H](Cc1c[nH]c2ccccc12)NC(=O)C(Cc1cnc[nH]1)NC(=O)C1CCC(=O)N1)C(=O)N[C@@H](CCCN=C(N)N)C(=O)N1CCC[C@@H]1C(=O)NCC(N)=O (stereo partly drawn)
inactive: all assays above
